Shown are actives, neighbours in structure and some others; about 2.1% of the full set was active somewhere.
TNAP act DEA – human TNAP enzyme activators, primary screen, biochemical, luminescent, intermediate phosphate acceptor level | 64,000 tested, under 10 active | activation factor at 20 µM | Alkaline phosphatase, tissue-nonspecific isozyme (Homo sapiens), P05186 | purified TNAP, CDP-star luminescence, 100 mM DEA, 30 min; hits give high values; scale: 0 levamisole-inhibited, 1 vehicle-only enzyme;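 active = activation factor of at least 2 at 20 µM, relative to controls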
Target sequence (P05186 whole entry, looked up): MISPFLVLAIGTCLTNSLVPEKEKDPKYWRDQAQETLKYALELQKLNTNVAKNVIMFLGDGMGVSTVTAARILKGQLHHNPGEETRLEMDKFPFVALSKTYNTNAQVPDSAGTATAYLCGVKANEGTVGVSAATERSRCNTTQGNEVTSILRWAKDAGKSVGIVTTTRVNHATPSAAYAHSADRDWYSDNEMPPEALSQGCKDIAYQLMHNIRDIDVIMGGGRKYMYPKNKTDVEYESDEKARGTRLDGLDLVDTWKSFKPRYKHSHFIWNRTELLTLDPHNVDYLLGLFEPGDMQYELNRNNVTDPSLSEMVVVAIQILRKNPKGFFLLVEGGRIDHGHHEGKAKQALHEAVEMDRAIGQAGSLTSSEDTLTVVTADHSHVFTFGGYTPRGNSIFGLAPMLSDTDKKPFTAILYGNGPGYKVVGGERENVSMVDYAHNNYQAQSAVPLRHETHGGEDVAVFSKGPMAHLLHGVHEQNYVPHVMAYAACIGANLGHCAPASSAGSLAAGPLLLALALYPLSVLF
IL1B cytotox – cytotoxicity in IL-1B stimulated HUVEC, primary screen, cytotoxicity control for IL-1B NFkB translocation project, imaging, Hoechst nuclear count, IL-1B stimulus. HUVEC cell count loss. cell count reduction, % at 2 µM. 94,000 compounds, 0.41% hits;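 active = cell count reduction more than 3 SD above the screen-wide mean, cut at about 70% in these data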;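 note: normalized per plate to untreated control cells as the no-loss baseline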
NFkB transloc inh – inhibitors of IL-1B driven NFkB p65 nuclear import, primary screen, imaging, HUVEC, IL-1B stimulus, high-content imaging | inhibition, % at 2 µM | 94,000 compounds, 0.43% hits | HUVEC IL-1B NFkB p65 nuclear translocation imaging;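 active = inhibition above about 30% together with a positive call from visual inspection of the well image, limit read from the data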;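 note: nuclear over cytoplasmic p65 intensity ratio measured by imaging; 0% = IL-1B stimulated DMSO wells and 100% = unstimulated DMSO wells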
NFkB transloc pot – enhancers of NFkB p65 translocation in HUVEC – imaging, IL-1B stimulus, high-content imaging, primary screen. HUVEC IL-1B NFkB p65 nuclear translocation imaging. activation, % at 2 µM. 94,000 compounds, 0.3% hits. AID 819, 2007;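 active = activation above 40%, about the mean plus 3 SD, also judged a hit on visual image review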;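 note: percent activation is computed from the nuclear over cytoplasmic p65 intensity ratio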
PLAP activator – PLAP enzyme activators, biochemical, luminescence, HTS; purified PLAP enzyme, luminescent substrate read-out; hits give high values; AID 696, 2007; Alkaline phosphatase, placental type (Homo sapiens), P05187; activation fold at 20 µM; 96,000 compounds, 1.2% hits; in the data active = activation fold above about 2
Numbers without * were called inactive; ? = inconclusive; nt = not tested or not shown.

SMILES	TNAP act DEA	IL1B cytotox	NFkB transloc inh	NFkB transloc pot	PLAP activator
CCN1C(=O)CSc2ccc(C(=O)NCc3ccc(OC)cc3)cc21	nt	14.7	5.6	-5.6	1.9
Cc1nn(Cc2ccccc2)c(C)c1NC(=O)CSc1nc(C2CC2)nc2c1cnn2-c1ccccc1	nt	-9.6	46.5*	-46.5	1.5
C=CCn1c(SCc2c(Cl)cccc2Cl)nnc1-c1cccnc1	nt	-84.6	12.2	-12.2	0.9
N#Cc1c(C(F)(F)F)cc(-c2ccccc2)nc1SCC(=O)Nc1sc2c(c1C#N)CCC2	nt	-20.9	-5.5	5.5	1
O=C(CN(Cc1ccco1)C(=O)CNS(=O)(=O)c1ccccc1)NCc1ccc(F)cc1	0.9	-25.9	-44.0	?	1.3
Cc1cccc(NC(=O)c2cc(NC(=O)c3ccccc3)ccc2N2CCCCC2)c1	nt	-5.8	-6.5	6.5	0.9
COc1cccc(/C=N/Nc2nc(Nc3ccccc3)nc(-n3nc(C)cc3C)n2)c1O	nt	-8.0	-14.6	14.6	2.3*
Cc1cccc(C)c1NC(=O)C(=O)NCc1ccccn1	nt	-7.9	-12.7	12.7	1.1
Cc1ccc(-c2nc(NC(=O)c3nn(C)cc3[N+](=O)[O-])sc2C)cc1	nt	26.4	24.4	-24.4	1.1
CCC(C)NC(=O)CSc1nnc(-c2ccc(C(C)(C)C)cc2)n1C (configuration not stated)	1	nt	nt	nt	1.1
CCCN1CCN(C(=O)c2cccc3c2C(=O)N(CCOC)C3)CC1	1	-6.6	-7.2	7.2	0.9
Cc1ccc(C)c(SCc2noc(C(=O)NCC3CCCO3)c2C(=O)O)c1 (configuration not stated)	nt	2.0	-2.9	2.9	1.1
Cc1ccc(CNC(=O)c2ccc(CNc3c(N4CCCC4)c(=O)c3=O)cc2)cc1	nt	-0.3	-41.1	41.1*	1.7
O=C(C1CCCN(S(=O)(=O)c2ccc(Br)s2)C1)N1CCCCCC1 (configuration not stated)	1	-2.9	32.8*	-32.8	1.3
Oc1ccccc1-c1n[nH]c(=S)n1Cc1ccco1	nt	-1.3	-9.4	9.4	1.9
CCCCOC(=O)c1ccc(NC(=O)CSCc2n[nH]c(=O)[nH]2)cc1	1.2	-29.5	-3.9	3.9	2.1*
Cc1ccc(NC(=O)NNC(=O)C2CC(c3cccnc3)=NO2)cc1 (configuration not stated)	nt	6.5	-2.9	2.9	2*
O=C(CSc1nnc(-c2ccc(Cl)cc2Cl)n1C1CCCCC1)N1CCCC1	nt	0.0	1.0	-1.0	2*
O=C(CN(Cc1ccco1)C(=O)CNS(=O)(=O)c1ccc(F)cc1)NCc1ccc(F)cc1	6.1*	-32.1	-11.3	11.3	1.1
c1n[nH]c(SCCCCSc2ncn[nH]2)n1	1.2	-11.1	-6.5	6.5	2.6*
COc1cccc(CSc2nnc(CSc3nc4nc(C)cc(C)n4n3)s2)c1	nt	-12.8	-1.8	1.8	2.1*
O=C(NNC(=O)c1ccco1)c1cccc([N+](=O)[O-])c1	nt	-21.2	-2.6	2.6	0.9
CCCCOc1ccc(CSc2ncn[nH]2)cc1	1.2	-35.8	4.0	-4.0	2.3*
CCOC(=O)CNC(=O)CSc1nc2nc(C)c(Br)cc2[nH]1	0.9	-78.5	5.9	-5.9	2.3*
Brc1ccccc1-c1nnc(CSc2nnnn2-c2ccccc2)o1	0.8	-23.5	-13.6	13.6	2.1*
SMILES	TNAP act DEA	IL1B cytotox	NFkB transloc inh	NFkB transloc pot	PLAP activator
Cc1nn(C)c(C)c1NC(=O)CSc1nc(Cc2ccccc2)nc2c1cnn2-c1ccccc1	0.9	-24.7	4.3	-4.3	nt
C=CCc1c(C)nc(SCC(N)=O)[nH]c1=O	nt	-5.1	-4.0	4.0	1
COc1cccc(N2CCN(c3c4c(nc5ncnn35)CCC4)CC2)c1	1	36.4	30.2*	-30.2	1.1
CCOC(=O)c1c(NC(=O)CSc2n[nH]c(N)n2)sc(CC)c1C	1.1	nt	nt	nt	2.2*
CCOc1ccc(C)cc1S(=O)(=O)NC1CCCCC1	0.9	-18.3	7.2	-7.2	2.2*
S=c1[nH]nc(-c2ccncc2)n1Cc1ccccc1	0.9	-9.6	-3.3	3.3	2*

Bioassay records (PubChem)
